In PubChem BioAssay AID1619 (SRMLSC, 2009):
Screen size: about 220,000 compounds; about 830 (0.38%) were called active. A selection follows. Measured potencies and affinities stand elsewhere. Unmarked numbers belong to inactive results.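 How the source made its calls: active means compound inhibiting the enzyme by more than half at any dose during confirmatory dose-response retesting; inconclusive means strong single-dose inhibitors picked by rank but not retested; inactive means the rest.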

Each compound was assayed against Leucine aminopeptidase (Plasmodium falciparum (isolate 3D7)) (UniProt Q8IL11) (assay: P. falciparum M17LAP inhibitors, primary screen, biochemical, fluorogenic H-Leu-NHMec substrate, 1536-well (AID 1619;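 further: plate controls were full reaction with DMSO carrier for no effect and no enzyme background for full effect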)). Details: recombinant M17LAP, H-Leu-NHMec fluorogenic kinetic assay; at 30 µM; active compounds read high.
Leucine aminopeptidase (Plasmodium falciparum (isolate 3D7)), sequence (Q8IL11 whole entry, looked up): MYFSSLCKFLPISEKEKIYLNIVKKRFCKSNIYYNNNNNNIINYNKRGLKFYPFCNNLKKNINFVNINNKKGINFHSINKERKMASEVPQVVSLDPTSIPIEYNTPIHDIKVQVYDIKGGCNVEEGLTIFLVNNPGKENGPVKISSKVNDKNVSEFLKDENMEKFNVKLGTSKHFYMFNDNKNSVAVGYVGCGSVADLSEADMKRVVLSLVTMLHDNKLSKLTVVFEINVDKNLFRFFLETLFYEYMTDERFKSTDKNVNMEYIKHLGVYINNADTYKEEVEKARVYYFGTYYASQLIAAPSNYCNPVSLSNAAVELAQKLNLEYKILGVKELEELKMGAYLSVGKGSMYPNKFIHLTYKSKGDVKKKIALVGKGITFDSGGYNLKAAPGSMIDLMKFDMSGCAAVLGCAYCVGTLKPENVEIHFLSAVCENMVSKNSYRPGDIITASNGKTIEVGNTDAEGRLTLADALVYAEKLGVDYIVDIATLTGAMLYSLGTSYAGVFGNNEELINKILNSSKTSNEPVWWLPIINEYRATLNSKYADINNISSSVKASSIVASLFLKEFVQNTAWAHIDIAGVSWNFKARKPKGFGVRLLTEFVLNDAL
`O=C(NCCN1CCN(c2ccccc2)CC1)c1ccc(NC(=O)C2CCCO2)cc1` (configuration not stated) showed an inhibition of -5.43%. `CC1=CC(C2CC(=O)N(c3ccccc3C)C2=O)CC2C(=O)N(c3ccccc3C)C(=O)C12` (configuration not stated) showed an inhibition of 3.8%. `CC1=C(C(=O)OCC2CCCO2)C(c2ccncc2)C2=C(CC(C)(C)CC2=O)N1` (configuration not stated) gave an inhibition of -16.9%. With `O=[N+]([O-])c1ccc2c(c1)C=C1CCCCC1(N1CCCCC1)O2` (configuration not stated) the inhibition was 9.55%. Work on `COc1ccc(/C=C2\SC(=O)N(CCn3cnnn3)C2=O)cc1` yielded an inhibition of -2.01%. `O=C(CN1CCN(Cc2ccc(F)cc2Cl)C1=O)NCCc1ccccc1` was tested, and the inhibition was 8.72%. Compound `CC1CCCN(c2nc(NCc3ccco3)nc(N)c2[N+](=O)[O-])C1` (configuration not stated) has an inhibition of -3.16%. With `CCCC(=O)Nc1nnc(-c2ccco2)s1` the inhibition was -4.22%. With `O=C(CCc1nc2ccccc2[nH]c1=O)OCC(=O)c1cccc2ccccc12` the inhibition was -3.73%. Work on `C/C(=C\c1ccco1)C1C(C#N)=C(N)OC2=C1C(=O)CC(C)(C)C2` (configuration not stated) yielded an inhibition of 5.9%. Compound `Cc1[nH]nc2c1C(c1ccco1)C(C#N)=C(N)O2` (configuration not stated) has an inhibition of 6.22%. `Cc1ccc(SCc2[nH]nc3c2C(c2ccco2)C(C#N)=C(N)O3)cc1` (configuration not stated) gave an inhibition of 44.8%. `CCCc1[nH]nc2c1C(/C(C)=C/c1ccccc1)C(C#N)=C(N)O2` (configuration not stated) was tested, and the inhibition was 6.81%. `COc1cc(C(=O)NCC(c2cccnc2)N2CCN(c3ccc(F)cc3)CC2)cc(OC)c1OC` (configuration not stated) was tested, and the inhibition was -0.25%. `COc1ccc(CNC(=O)CN(Cc2ccccc2)S(=O)(=O)c2ccc(Cl)cc2)cc1` was tested, and the inhibition was -4.99%. For `O=C(c1ccc2c(c1)OCO2)C1CCCN(C(=O)C2CCOCC2)C1` (configuration not stated), the inhibition was -3.38%. With `COCCCNC(NC(=O)c1ccc(Br)cc1)C(Cl)(Cl)Cl` (configuration not stated) the inhibition was 0.25%. In the case of `NC(=O)[C@@H]1CC2(CC(c3cccc(NC(=O)[C@H]4CCC(=O)N4)c3)=NO2)CN1C(=O)c1ccc(Cl)cc1` (some centres not stated), the inhibition is reported as 11.6%. `COc1ccccc1NC(=O)NCc1nc(-c2ccc(C(F)(F)F)cc2)no1` was tested, and the inhibition was 0.03%. Work on `COc1cc(OC)cc(C(=O)Nc2ccc([N+](=O)[O-])cn2)c1` yielded an inhibition of 1.24%. Work on `CN(C)c1ccc(C(=O)Nc2nnc(C3=COCCO3)o2)cc1` yielded an inhibition of 3.73%. For `C=CCOc1ccc(NC(=O)C2CC(=O)N(C(C)C)C2)cc1` (configuration not stated), the inhibition was 27.3%. With `CCOc1ccc(NC(=O)C2CC(=O)N(C(C)C)C2)cc1` (configuration not stated) the inhibition was 43.2%. For `CCOC(=O)c1c(C)n(C)c2ccc(OC(=O)c3ccc([N+](=O)[O-])cc3)cc12`, the inhibition was -6.49%. For `CCCc1cc(=O)[nH]c(Nc2ccc(Cl)cc2)n1`, the inhibition was 1.52%. Compound `COc1ccc(Cc2nnc(Nc3ccc(Cl)cc3)[nH]c2=O)cc1` has an inhibition of -7.25%. `COc1ccc(NC(=O)C2CCC(C)(C(=O)O)C2(C)C)cc1` (configuration not stated) showed an inhibition of 14.3%. `CC1(C(=O)O)CCC(C(=O)Nc2ccccc2)C1(C)C` (configuration not stated) showed an inhibition of 1.51%. `COc1cccc(NC(=O)c2ccc(NC(C)=O)cc2)c1` showed an inhibition of 10.5%. `COc1ccc2cc(CCNC(=O)C(C)C)c(=O)[nH]c2c1` gave an inhibition of 9.03%. For `COc1ccc(NC(=O)CN2CCC(C)CC2)cc1`, the inhibition was 32.1%. Compound `CCCNC(=O)COC(=O)c1cc(SC)ccc1Cl` has an inhibition of 6.08%. `CSc1ccc(Cl)c(C(=O)NCc2ccco2)c1` gave an inhibition of 14.1%. Compound `Cc1ccc(N=Cc2cc(C)n(C3CCCC3)c2C)cc1` has an inhibition of 3.83%. Compound `O=C(Nc1cc(F)cc(F)c1)c1ccc(NCCc2ccccc2)c([N+](=O)[O-])c1` has an inhibition of 5.14%. For `C=CCOC(=O)C1=C(C)Nc2[nH]c(=O)[nH]c(=O)c2C1c1ccccc1` (configuration not stated), the inhibition was 16.9%. `COc1ccc(Nc2nc3[nH]c(=O)cc(O)c3s2)cc1` showed an inhibition of 23.2%. Work on `N#C/C(=C/c1cn(CC(=O)O)c2ccccc12)C(=O)NCc1ccccc1` yielded an inhibition of 21.3%. `N#C/C(=C/c1cn(CC(=O)O)c2ccccc12)C(=O)Nc1ccccc1` was tested, and the inhibition was 10.1%. With `Cc1cc2cc(C)c3nnc(SCC(=O)Nc4ccc(S(=O)(=O)N5CCCCC5)cc4)n3c2cc1C` the inhibition was -1.16%. Work on `O=C(CCN1C(=O)c2ccccc2C1=O)Nc1cccc(S(=O)(=O)NC2=NCCC2)c1` yielded an inhibition of 22.4%. In the case of `CCOc1ccc(NC(=O)c2ccc(NCC(=O)N3CCCCCC3)cc2)cc1`, the inhibition is reported as -2.72%. `COC(=O)c1ccc(C(=S)N2CCCCC2)cc1` gave an inhibition of 3.47%. In the case of `Cn1c(=O)c2c(nc(Br)n2Cc2ccccc2Cl)n(C)c1=O`, the inhibition is reported as 0.26%. Compound `Cc1ncc([N+](=O)[O-])n1Cc1ccccc1F` has an inhibition of 10.8%. With `O=C(c1ccco1)N1CCN(C(=O)c2ccccc2[N+](=O)[O-])CC1` the inhibition was 4.98%. In the case of `O=C(c1ccc([N+](=O)[O-])cc1)N1CCN(C(=O)c2ccco2)CC1`, the inhibition is reported as 2.53%. `CC(=O)Nc1ccccc1NC(=O)C/C(C)=N/NC(=O)c1ccncc1` was tested, and the inhibition was 7.62%. For `N#C/C(=N\Nc1ccc(Cl)cc1)C(=O)c1ccsc1`, the inhibition was 4.01%. `CCCCNC(=O)c1ccc2c(SCC(=O)O)c3c(nc2c1)CCCC3` was tested, and the inhibition was 45.8%. In the case of `CCC(C)NC(=O)c1ccc2c(SCC(=O)O)c3c(nc2c1)CCCC3` (configuration not stated), the inhibition is reported as 25.2%. Compound `CC(C)CCNC(=O)c1ccc2c(SCC(=O)O)c3c(nc2c1)CCC3` has an inhibition of 7.01%. `COc1cc(NC(=O)c2ccc3c(SCC(=O)O)c4c(nc3c2)CCCC4)cc(OC)c1OC` gave an inhibition of 8.1%. With `O=C(Nc1ccc(Cl)cc1)c1cc(S(=O)(=O)N2CCOCC2)cs1` the inhibition was 1.6%. For `Cc1ccc(C)c(S(=O)(=O)N2CCN(C(=O)c3cnccn3)CC2)c1`, the inhibition was 6.85%. In the case of `CCCCCC(=O)N/N=C/c1ccccc1[N+](=O)[O-]`, the inhibition is reported as 36.9%. Compound `CC1=NNC(=O)C1CCC(=O)N/N=C/c1ccc(Cl)cc1Cl` (configuration not stated) has an inhibition of 11.1%. With `O=C1CC(CC(=O)N/N=C/c2ccccc2[N+](=O)[O-])=NN1` the inhibition was 56.8%. For `CC1=NNC(=O)C1CCC(=O)N/N=C/c1ccc(C)cc1` (configuration not stated), the inhibition was 5.32%. Compound `CC1=NNC(=O)C1CC(=O)N/N=C/c1sccc1C` (configuration not stated) has an inhibition of 9.78%. `CC1=NNC(=O)C1CCC(=O)N/N=C/c1c(Cl)cccc1Cl` (configuration not stated) showed an inhibition of -1.12%. `CC1=NNC(=O)C1CCC(=O)N/N=C/c1ccccc1` (configuration not stated) was tested, and the inhibition was -4.86%.
